Test systems include EKVX NSCLC; SN12C renal; UO-31 renal; TK-10 renal; ACHN renal; CAKI-1 renal; A498 renal; CCRF-CEM leukemia; MOLT-4 leukemia; SR leukemia; RPMI-8226 leukemia; OVCAR-8 ovarian; OVCAR-5 ovarian; OVCAR-4 ovarian; SK-OV-3 ovarian; IGROV1 ovarian; OVCAR-3 ovarian; NCI/ADR-RES ovarian.
Common to all, as to assay: NCI-60 one-dose screen, 48 h (100 = growth as untreated, 0 = no growth, -100 = all killed)
What all share (details): 10 µM unless noted

Compounds without any hit were thinned out: in the full panel of roughly 83,000, 20% have a hit.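 Step 1: grow cells in 96-well plates. Step 2: add test compound at a single concentration. Step 3: incubate 48 h. Step 4: record percent growth.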 Unmarked numbers belong to inactive results. The source made the active and inactive calls. How the source made its calls: active means growth percent below 10; inactive means the rest.

These results are taken from PubChem BioAssay (NCI).

For `Cc1cccc(Cl)c1NC(=O)c1cnc(Nc2cc(N3CCOCC3)cc(S(C)(=O)=O)c2)s1`, the growth is 27.7% in the assay with EKVX NSCLC; 28.6% with SN12C renal; 2.76% (active) in the assay on UO-31 renal; -64.6% (active) in the assay with TK-10 renal; -2.99% (active) in the assay on ACHN renal; -27.7% (active) in the assay with CAKI-1 renal. Moreover, the growth with A498 renal is -13.6% (active); in the assay on CCRF-CEM leukemia it was 72.7%; in the assay with MOLT-4 leukemia, 24.8%; in the assay with SR leukemia, 43.3%; with RPMI-8226 leukemia it was 70.5%; with OVCAR-8 ovarian, -2.17% (active). Besides, the growth in the assay with OVCAR-5 ovarian is 15.6%; with OVCAR-4 ovarian, 53.8%; in the assay with SK-OV-3 ovarian, -23.8% (active); with IGROV1 ovarian it was -49.1% (active); in the assay with OVCAR-3 ovarian, 32.1%; in the assay with NCI/ADR-RES ovarian it was 64.4%.

`COc1cc2c(cc1OCCCN1Cc3ccc(OCCCCC(=O)N4CCC(CCN5CCCC5)CC4)cc3C1)N=C(N)C21CCCC1`: the growth in the assay with EKVX NSCLC is 96.9%; in the assay on SN12C renal, 95.3%; with UO-31 renal, 93.7%; with TK-10 renal, 99.3%; in the assay on ACHN renal, 110%; in the assay on CAKI-1 renal it was 93.9%. Besides, the growth is 78.8% in the assay with A498 renal; 61.3% in the assay with CCRF-CEM leukemia; 44.8% in the assay on MOLT-4 leukemia; 1.87% (active) in the assay on SR leukemia; 62.6% in the assay with RPMI-8226 leukemia; 97.9% with OVCAR-8 ovarian. In addition, the growth in the assay with OVCAR-5 ovarian was 102%; in the assay on OVCAR-4 ovarian, 77%; in the assay with SK-OV-3 ovarian it was 71.7%; in the assay on IGROV1 ovarian, 83%; with OVCAR-3 ovarian, 99.2%; in the assay with NCI/ADR-RES ovarian it was 107%.

Take `Cc1ncc(-c2ccnc(Nc3ccc(S(C)(=O)=O)cc3)n2)n1C(C)C`: the growth in the assay with EKVX NSCLC was -10.5% (active); in the assay with SN12C renal, 0.723% (active); in the assay with UO-31 renal, -9.24% (active); with TK-10 renal it was -3.89% (active); with ACHN renal, 0.0849% (active); in the assay with CAKI-1 renal it was 9.99% (active). The growth in the assay on A498 renal is -42.6% (active); in the assay with CCRF-CEM leukemia, 4.05% (active); with MOLT-4 leukemia, -32.6% (active); in the assay with SR leukemia, -18.3% (active); in the assay on RPMI-8226 leukemia, -0.427% (active); in the assay with OVCAR-8 ovarian, 6.22% (active). Besides, the growth in the assay with OVCAR-5 ovarian is -0.123% (active); with OVCAR-4 ovarian, 3.33% (active); in the assay on SK-OV-3 ovarian, 11.6%; in the assay on IGROV1 ovarian it was -10.8% (active); in the assay on OVCAR-3 ovarian, 8.42% (active); in the assay with NCI/ADR-RES ovarian, 1.79% (active).

`O=C1C=CC2(NN=C(c3ccccc3)N2c2ccccc2)c2cccc(O)c21` (centres undefined): the growth in the assay with EKVX NSCLC is 57.9%; in the assay on SN12C renal, 7.23% (active); with UO-31 renal it was 22.1%; in the assay with TK-10 renal, 91.6%; in the assay on ACHN renal, 55.2%; with CAKI-1 renal, 81.7%. The growth in the assay with A498 renal is 103%; with CCRF-CEM leukemia it was 76.5%; in the assay on MOLT-4 leukemia, 71.7%; with SR leukemia it was 38.5%; in the assay on RPMI-8226 leukemia, 65.5%; with OVCAR-8 ovarian, 62.2%. Further, the growth was 39.9% in the assay on OVCAR-5 ovarian; 40.8% in the assay with OVCAR-4 ovarian; 91.2% in the assay on SK-OV-3 ovarian; 53.8% in the assay on IGROV1 ovarian; 11.3% in the assay with OVCAR-3 ovarian; 42.2% with NCI/ADR-RES ovarian.

`COc1ccc(F)c(F)c1C(=O)c1cnc(NC2CCN(S(C)(=O)=O)CC2)nc1N`: the growth was 2.22% (active) in the assay with EKVX NSCLC; 14.5% with SN12C renal; -3.94% (active) in the assay with UO-31 renal; -7.34% (active) in the assay on TK-10 renal; 5.94% (active) with ACHN renal; 13.1% with CAKI-1 renal. For the same compound, the growth with A498 renal was -53.4% (active); in the assay with CCRF-CEM leukemia it was 7.13% (active); in the assay on MOLT-4 leukemia it was 6.48% (active); in the assay with SR leukemia, 2.64% (active); in the assay with RPMI-8226 leukemia, 0.261% (active); in the assay on OVCAR-8 ovarian, 7.37% (active). Besides, the growth in the assay with OVCAR-5 ovarian is 12.6%; in the assay with OVCAR-4 ovarian, 8.36% (active); in the assay with SK-OV-3 ovarian it was 11.9%; in the assay with IGROV1 ovarian, 10.2%; with OVCAR-3 ovarian it was 13.1%; with NCI/ADR-RES ovarian, 1.6% (active).

On to `COc1cc2c(Oc3ccc4[nH]c(C)cc4c3F)ncnc2cc1OCCCN1CCCC1`, for which the growth was 95.4% with EKVX NSCLC; 91.9% in the assay with SN12C renal; 45.3% in the assay with UO-31 renal; 90.8% with TK-10 renal; 68.2% in the assay with ACHN renal; 58.9% with CAKI-1 renal. The growth was 2.51% (active) with A498 renal; 106% in the assay with CCRF-CEM leukemia; 62.9% in the assay on MOLT-4 leukemia; 84.3% with SR leukemia; 110% in the assay on RPMI-8226 leukemia; 97.1% with OVCAR-8 ovarian. Moreover, the growth in the assay with OVCAR-5 ovarian is 78.4%; with OVCAR-4 ovarian, 74%; in the assay with SK-OV-3 ovarian, 82.1%; with IGROV1 ovarian, 46.6%; in the assay on OVCAR-3 ovarian, 87.4%; in the assay with NCI/ADR-RES ovarian, 88.5%.

With `CNC(=O)c1cc(Oc2ccc(NC(=O)Nc3cc(C(C)(C)C)nn3-c3ccc4ncccc4c3)c(F)c2)ccn1`, the growth was -16.9% (active) in the assay with EKVX NSCLC; -10.3% (active) in the assay with SN12C renal; -21.4% (active) with UO-31 renal; -35.5% (active) in the assay with TK-10 renal; -20.6% (active) in the assay with ACHN renal; -24.9% (active) in the assay with CAKI-1 renal. Besides, the growth with A498 renal was -71.3% (active); with CCRF-CEM leukemia, 8.17% (active); in the assay with MOLT-4 leukemia, -1.34% (active); with SR leukemia it was -8.95% (active); in the assay on RPMI-8226 leukemia, 0.22% (active); in the assay on OVCAR-8 ovarian it was -30.2% (active). For the same compound, the growth is -3.54% (active) with OVCAR-5 ovarian; -13.6% (active) with OVCAR-4 ovarian; -13.3% (active) with SK-OV-3 ovarian; -20.2% (active) in the assay on IGROV1 ovarian; 1.66% (active) with OVCAR-3 ovarian; -23.1% (active) in the assay on NCI/ADR-RES ovarian.

On to `CN(c1ncccc1CNc1nc(Nc2ccc3c(c2)CC(=O)N3)ncc1C(F)(F)F)S(C)(=O)=O`, for which the growth is 8.69% (active) with EKVX NSCLC; 9.55% (active) in the assay with SN12C renal; -4.35% (active) in the assay with UO-31 renal; 0.859% (active) with TK-10 renal; -0.448% (active) in the assay with ACHN renal; 12.1% in the assay on CAKI-1 renal. Besides, the growth was -16.6% (active) in the assay with A498 renal; 3.5% (active) in the assay with CCRF-CEM leukemia; 0.451% (active) in the assay with MOLT-4 leukemia; -6.03% (active) with SR leukemia; -7.65% (active) in the assay with RPMI-8226 leukemia; 4.96% (active) with OVCAR-8 ovarian. Moreover, the growth is 7.36% (active) in the assay with OVCAR-5 ovarian; -7.63% (active) with OVCAR-4 ovarian; 5.63% (active) with SK-OV-3 ovarian; 7.61% (active) in the assay on IGROV1 ovarian; 15.1% with OVCAR-3 ovarian; 56.2% in the assay on NCI/ADR-RES ovarian.
